# Measured values from PubChem BioAssay (NCI).
# Compounds without any hit were thinned out: in the full panel of roughly 79,000, 15% have a hit. Values without a mark were called inactive. Activity calls are given as the source filed them. Rule as the data show it: active = growth inhibition above about 70%; inactive = the rest.
# Experiment: NCI Yeast Anticancer Drug Screen. Data for the mec2-1 strain (AID 157)
# Conditions: S. cerevisiae mec2-1 strain, at 50.0 µM (retest, dose inferred, filed as 5.0), stronger effect = higher value
# In short: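 Vehicle-treated cultures served as reference for growth inhibition of compound-exposed mec2-1 yeast.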
row,SMILES,growth inhibition
1,Clc1ccc(-c2nc3ccc(Cl)cc3[nH]2)cc1,88% (active)
2,O=C1c2ccccc2NC(=O)C2C1C(c1ccccc1)CC2(O)c1ccccc1 (stereo not given),88% (active)
3,COc1ccc(CC2C(=O)NC(C)C(=O)N(C)C3Cc4ccc(cc4)Oc4cc(ccc4O)CC(C(=O)NC(C)C(=O)NC(C)C(=O)N2C)N(C)C3=O)cc1 (stereo not given),64%
4,O=C1c2cccnc2-c2nccc3c2c1nc1cc(Br)ccc13,99% (active)
5,CCN(C(=O)O)c1ccc(/C=C/c2ccnc3ccccc23)cc1,96% (active)
6,O=C(/C=C/c1cccc(Cl)c1)c1ccccc1,99% (active)
7,O.O.O=C(O)C(O)C(O)C(OC1OC(CO)C(O)C(O)C1O)C(O)CO.O=C(O)C(O)C(O)C(OC1OC(CO)C(O)C(O)C1O)C(O)CO.[NH-]C1CCCCC1[NH-].[Pt+2] (stereo not given),21%
8,O=C(N=c1sc2ccccc2s1)N=c1sc2ccccc2s1,-14%
9,Cc1ccsc1/C=N/Nc1ccc2ccccc2n1,74% (active)
10,CC(C)(C)C1=NC(=S)SC2=NC(=O)C3(NN21)c1ccccc1-c1ccccc13,53%
11,COC(=O)c1ccc(OC)cc1,-3%
12,Cc1ccc(/C=C2\CN(C)CC3=C2NC(=S)NC3c2ccc(C)cc2)cc1 (stereo not given),54%
13,O=C1NC(=O)/C(=C/C=C/c2ccccc2)S1,73% (active)
14,Nc1ccc(Cc2ccc(N)cc2[N+](=O)[O-])c([N+](=O)[O-])c1,7%
15,COc1ccccc1/C=C\C(=O)c1ccccc1,98% (active)
16,NNC(=S)NN/C=C(\C=Nc1ccccc1)[N+](=O)[O-],70% (active)
17,CCCCCCCCCCCCCCCCCO,-7%
18,COc1cc(C(c2cc3c(cc2O)OCO3)N2CCOCC2)cc(OC)c1OC (stereo not given),13%
19,O=C1OCc2cccc3cccc1c23,43%
20,CSC(=S)NNC(C)c1nccc2ccccc12 (stereo not given),98% (active)

row,SMILES,growth inhibition
1,N#Cc1c(Cl)nc2ccccc2c1N=[N+]=[N-],-9%
2,CC(C)(C)CC(C)(C)c1ccc(OCCSC(=N)N)cc1,100% (active)
3,COC1CCC(O)C(CO)O1 (stereo not given),99% (active)
4,CC(=O)N(C1=C(Cl)C(=O)c2ccccc2C1=O)c1ccc(Cl)cc1,99% (active)
5,Cc1nc(N2N=C(c3ccc(Cl)cc3)CCC2=O)sc1[N+](=O)[O-],65%
6,Cn1c2c(c3ccccc31)CCN1C[C@@H]3CCCC[C@H]3C[C@@H]21,2%
7,Cn1cc(NC(=O)Nc2cc(C(=O)Nc3cc(C(=O)Nc4ccc5cc(S(=O)(=O)O)cc(S(=O)(=O)O)c5c4)n(C)c3)n(C)c2)cc1C(=O)Nc1cc(C(=O)Nc2ccc3cc(S(=O)(=O)O)cc(S(=O)(=O)O)c3c2)n(C)c1,99% (active)
8,CC(=O)Oc1c(Cl)cc(Cl)cc1C(c1cc(Cl)cc(Cl)c1OC(C)=O)C(Cl)(Cl)Cl,25%
9,CCCCCc1ccc2cc(C(=O)O)[nH]c2c1,72% (active)
10,C/C(=N/O)c1cc([N+](=O)[O-])c(O)cc1O,76% (active)
11,CCOC(=O)CNC(=O)Sc1ccc(C(C)(C)C)cc1C,74% (active)
12,S=C(N/N=C1\C=Cc2ccccc2C1)N/N=C1\C=Cc2ccccc2C1,59%
13,Cc1cccc(Nc2c3c(nc4ccccc24)CCCCC3)c1,79% (active)
14,Cc1ccc(NS(=O)(=O)c2ccc(C)cc2)cc1,92% (active)
15,CCOC(=O)C(=CNC(=S)Nc1c(CC)cccc1C(C)(C)C)C(=O)OCC,44%
16,COC1/C=C/OC2(C)Oc3c(C)c(OC(C)=O)c4c(c3C2=O)C(=O)C=C(NC(=O)/C(C)=C\C=C\C(C)C(O)C(C)C(O)C(C)C(OC(C)=O)C1C)C4=O (stereo not given),87% (active)
17,O=C(O)c1ccc(/C=C2\COc3ccccc3C2=O)cc1,92% (active)
18,Cc1c2c(c(C)c3ccncc13)S(=O)(=O)c1ccccc1-2,69%
19,Oc1c(Cl)cc(Cl)c2cccnc12,98% (active)
20,Cc1ccc(S(=O)(=O)Nc2ccc3c(c2)C(=O)c2ccccc2-3)cc1,93% (active)

# Same assay, conditions: S. cerevisiae mec2-1 strain, at 50.0 µM, stronger effect = higher value
row,SMILES,growth inhibition
1,Clc1ccc(-c2nc3ccc(Cl)cc3[nH]2)cc1,86.7% (active)
2,O=C1c2ccccc2NC(=O)C2C1C(c1ccccc1)CC2(O)c1ccccc1 (stereo not given),73.8% (active)
3,COc1ccc(CC2C(=O)NC(C)C(=O)N(C)C3Cc4ccc(cc4)Oc4cc(ccc4O)CC(C(=O)NC(C)C(=O)NC(C)C(=O)N2C)N(C)C3=O)cc1 (stereo not given),39.8%
4,O=C1c2cccnc2-c2nccc3c2c1nc1cc(Br)ccc13,92.2% (active)
5,CCN(C(=O)O)c1ccc(/C=C/c2ccnc3ccccc23)cc1,-17.9%
6,O=C(/C=C/c1cccc(Cl)c1)c1ccccc1,95.5% (active)
7,O.O.O=C(O)C(O)C(O)C(OC1OC(CO)C(O)C(O)C1O)C(O)CO.O=C(O)C(O)C(O)C(OC1OC(CO)C(O)C(O)C1O)C(O)CO.[NH-]C1CCCCC1[NH-].[Pt+2] (stereo not given),99.6% (active)
8,O=C(N=c1sc2ccccc2s1)N=c1sc2ccccc2s1,-2.6%
9,Cc1ccsc1/C=N/Nc1ccc2ccccc2n1,59.5%
10,CC(C)(C)C1=NC(=S)SC2=NC(=O)C3(NN21)c1ccccc1-c1ccccc13,74.3% (active)
11,COC(=O)c1ccc(OC)cc1,3.4%
12,Cc1ccc(/C=C2\CN(C)CC3=C2NC(=S)NC3c2ccc(C)cc2)cc1 (stereo not given),4.2%
13,O=C1NC(=O)/C(=C/C=C/c2ccccc2)S1,25.9%
14,Nc1ccc(Cc2ccc(N)cc2[N+](=O)[O-])c([N+](=O)[O-])c1,25.9%
15,COc1ccccc1/C=C\C(=O)c1ccccc1,99.4% (active)
16,NNC(=S)NN/C=C(\C=Nc1ccccc1)[N+](=O)[O-],68%
17,CCCCCCCCCCCCCCCCCO,63.3%
18,COc1cc(C(c2cc3c(cc2O)OCO3)N2CCOCC2)cc(OC)c1OC (stereo not given),67.7%
19,O=C1OCc2cccc3cccc1c23,38.6%
20,CSC(=S)NNC(C)c1nccc2ccccc12 (stereo not given),98.8% (active)

row,SMILES,growth inhibition
1,N#Cc1c(Cl)nc2ccccc2c1N=[N+]=[N-],63.3%
2,CC(C)(C)CC(C)(C)c1ccc(OCCSC(=N)N)cc1,99.6% (active)
3,COC1CCC(O)C(CO)O1 (stereo not given),99.6% (active)
4,CC(=O)N(C1=C(Cl)C(=O)c2ccccc2C1=O)c1ccc(Cl)cc1,95.3% (active)
5,Cc1nc(N2N=C(c3ccc(Cl)cc3)CCC2=O)sc1[N+](=O)[O-],86.5% (active)
6,Cn1c2c(c3ccccc31)CCN1C[C@@H]3CCCC[C@H]3C[C@@H]21,8.8%
7,Cn1cc(NC(=O)Nc2cc(C(=O)Nc3cc(C(=O)Nc4ccc5cc(S(=O)(=O)O)cc(S(=O)(=O)O)c5c4)n(C)c3)n(C)c2)cc1C(=O)Nc1cc(C(=O)Nc2ccc3cc(S(=O)(=O)O)cc(S(=O)(=O)O)c3c2)n(C)c1,93.7% (active)
8,CC(=O)Oc1c(Cl)cc(Cl)cc1C(c1cc(Cl)cc(Cl)c1OC(C)=O)C(Cl)(Cl)Cl,98.3% (active)
9,CCCCCc1ccc2cc(C(=O)O)[nH]c2c1,95.6% (active)
10,C/C(=N/O)c1cc([N+](=O)[O-])c(O)cc1O,84.9% (active)
11,CCOC(=O)CNC(=O)Sc1ccc(C(C)(C)C)cc1C,19.8%
12,S=C(N/N=C1\C=Cc2ccccc2C1)N/N=C1\C=Cc2ccccc2C1,41.4%
13,Cc1cccc(Nc2c3c(nc4ccccc24)CCCCC3)c1,28.1%
14,Cc1ccc(NS(=O)(=O)c2ccc(C)cc2)cc1,14.1%
15,CCOC(=O)C(=CNC(=S)Nc1c(CC)cccc1C(C)(C)C)C(=O)OCC,75.5% (active)
16,COC1/C=C/OC2(C)Oc3c(C)c(OC(C)=O)c4c(c3C2=O)C(=O)C=C(NC(=O)/C(C)=C\C=C\C(C)C(O)C(C)C(O)C(C)C(OC(C)=O)C1C)C4=O (stereo not given),50%
17,O=C(O)c1ccc(/C=C2\COc3ccccc3C2=O)cc1,67%
18,Cc1c2c(c(C)c3ccncc13)S(=O)(=O)c1ccccc1-2,36.2%
19,Oc1c(Cl)cc(Cl)c2cccnc12,99.2% (active)
20,Cc1ccc(S(=O)(=O)Nc2ccc3c(c2)C(=O)c2ccccc2-3)cc1,91.4% (active)
